Sampled rows, rich in hits. Any-hit rate of the full collection: about 0.8%.
TDP1 block – qHTS Assay for Inhibitors of Tyrosyl-DNA Phosphodiesterase (TDP1). Tyrosyl-DNA phosphodiesterase 1 (Homo sapiens), Q9NUW8. recombinant TDP1, AlphaScreen DNA substrate cleavage. Potency, µM (doses to about 130 µM), most hits filed as inhibitors. actives 0.28% (n = 350,000); note: nearly all actives have a fitted effect of over 40% in size
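Enzyme-compound mixtures sat 15 min at room temperature, followed by a 5 min reaction with 15 nM final substrate and 10 min with AlphaScreen beads. Recombinant human Tdp1 was used at 1 nM final.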
PI4K2A inh – qHTS for small molecular inhibitors of PI4K2A; activity change, negative = inhibition, % at 76.9 µM; purified PI4K2A, ADP-Glo luminescence, 1 h; hits give low values; Phosphatidylinositol 4-kinase type 2-alpha (Homo sapiens), Q9BTU6; actives 0.13% (n = 420,000); in the data active = activity change below about -50%; inconclusive = mostly about -30% to -49%
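PI4K2A activity was measured by ADP-Glo luminescence: enzyme (4 ug/mL stock) and phosphatidylinositol (1.2 mM stock) in Tris pH 7.5/MgCl2/EGTA/Triton X-100 buffer were reacted with ATP (300 microM stock) for one hour at ambient temperature.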
PGK inhibitor – qHTS Assay to Find Inhibitors of Phosphoglycerate Kinase; Phosphoglycerate kinase, glycosomal (Trypanosoma brucei brucei), P07378; PGK/GAPDH coupled, Kinase-Glo luminescence, 60 min; Potency, µM (highest dose often 57.5 µM), usual class: inhibitors; actives 0.043% (n = 380,000); AID 602233, 2012; note: nearly all actives have a fitted effect of over 60% in size
Target sequence (P07378 whole entry, looked up): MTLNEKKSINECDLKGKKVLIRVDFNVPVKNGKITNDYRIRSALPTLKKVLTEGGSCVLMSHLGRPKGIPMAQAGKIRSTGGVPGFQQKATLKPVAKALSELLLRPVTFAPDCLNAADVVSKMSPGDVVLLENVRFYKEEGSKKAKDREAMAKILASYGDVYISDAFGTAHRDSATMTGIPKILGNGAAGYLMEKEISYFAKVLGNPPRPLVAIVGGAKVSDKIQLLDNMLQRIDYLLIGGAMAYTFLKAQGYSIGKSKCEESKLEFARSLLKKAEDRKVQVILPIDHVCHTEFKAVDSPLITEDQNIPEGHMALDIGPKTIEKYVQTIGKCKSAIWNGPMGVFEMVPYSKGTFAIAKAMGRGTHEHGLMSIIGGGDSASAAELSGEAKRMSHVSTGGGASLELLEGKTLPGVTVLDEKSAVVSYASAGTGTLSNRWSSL
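Recombinant glycosomal PGK reaction used 1,3-bisphosphoglycerate generated in-well by GAPDH (100nM final) in 100mM TEA pH 7.6, 5mM MgCl2, 0.01% Tween-20. After 60 minutes at room temperature, ATP was read by Kinase-Glo Plus luminescence end-point.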
FEN1 inh – qHTS Assay for the Inhibitors of Human Flap endonuclease 1 (FEN1) | P39748 | Recombinant FEN1 flap cleavage, fluorescence, 15 min | Potency, µM (titrated, usually from 114 µM), usual class: inhibitors | actives 0.35% (n = 390,000) | AID 588795, 2011; note: nearly all actives have a fitted effect of over 65% in size
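Quantitative HTS format: each compound was titrated, incubated with 10 nM nuclease for 15 min at room temperature, then challenged with flap substrate at 50 nM final. Signal change over 15 min gave concentration–effect curves.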
Tb PFK block – qHTS Assay to Find Inhibitors of T. brucei phosphofructokinase | T. brucei PFK, ADP-Glo luminescence | Potency, µM (titrated, usually from 57.5 µM), usual class: inhibitors | actives 0.17% (n = 330,000); note: nearly all actives have a fitted effect of over 60% in size
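Compounds were pin-transferred as a titration series up to 57 uM into substrate buffer (0.5 mM F6P, 0.1 mM ATP, pH 8.0), then 1.25 nM PFK was added and reactions ran 45 min before ADP-Glo detection.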
APEX1 inh – qHTS Assay for Inhibitors of the Human Apurinic/apyrimidinic Endonuclease 1 (APE1) | DNA repair nuclease/redox regulator APEX1 (Homo sapiens), P27695 | recombinant APE1, TAMRA/BHQ-2 abasic DNA cleavage fluorescence | Potency, µM (series often up to 65.8 µM), actives largely listed as inhibitors | actives 0.35% (n = 350,000) | AID 2517, 2012; note: nearly all actives have a fitted effect of over 55% in size
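Step 1: APE1 (0.75 nM) with compound, 15 min RT. Step 2: add 50 nM fluorophore/quencher THF duplex. Step 3: three fluorescence reads 60 s apart (525/598 nm); read 3 minus read 1 = reaction progress.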
Hits are given with their value; [ ] = another dose, or the depositor's remark. Unless noted, calls come from the whole dose curve; as a rule, active = well fitted curve in the direction sought with a large enough effect; inconclusive = small, poorly fitted or top-dose-only effect, or another doubt; inactive = no such curve, though single readings can be large; an effect the other way counts as inactive or inconclusive.

For O=C(O)c1ccc(Nc2c3ccccc3nc3ccccc23)cc1 the results were PI4K2A inh inactive, PGK inhibitor inactive, FEN1 inh inactive, Tb PFK block inactive and APEX1 inh inactive.
`CN(CC(=O)O)c1ccc(/C=C/c2ccnc3ccccc23)cc1` gave FEN1 inh inactive.
Cc1nnc(N/N=C\c2ccc(-c3cccc(C(=O)O)c3)o2)n1N was read as TDP1 block 50µM, PI4K2A inh inconclusive, PGK inhibitor inactive, FEN1 inh inactive, Tb PFK block inconclusive and APEX1 inh inconclusive.
`O=C(O)C1Nc2c(cccc2C(F)(F)F)C2C=CCC12` (configuration not stated) gave Tb PFK block inactive and APEX1 inh 17µM.
`Cc1ccc(NS(=O)(=O)c2cc3c(cc2-c2ccsc2)NC(=O)CO3)cc1C` gave TDP1 block inactive.
Screening c1ccc(P(c2ccccc2)c2cnc3ccccn23)cc1 returned TDP1 block inactive.
`CC(C)OP(=O)(CP(=O)(OC(C)C)OC(C)C)OC(C)C` gave PI4K2A inh inactive.
COc1ccc(-c2cc(C(=O)NN=Cc3ccccc3[N+](=O)[O-])[nH]n2)cc1 was read as PI4K2A inh inactive.
CN(CCCS(=O)(=O)[O-])c1ccc(/C=C/c2ccc3ccccc3[n+]2C)cc1 was read as PI4K2A inh inactive, FEN1 inh inactive, Tb PFK block inactive and APEX1 inh inactive.
For O=Cc1ccc(-c2cccc(C(=O)O)c2)o1 the results were TDP1 block 45µM, PI4K2A inh inactive, PGK inhibitor inactive, FEN1 inh inactive, Tb PFK block inactive and APEX1 inh inactive.
CCN(CC)c1ccc(C(=C2C=CC(=[N+](CC)CC)C=C2)c2ccc(S(=O)(=O)O)cc2S(=O)(=O)[O-])cc1 was read as PI4K2A inh -56.4, PGK inhibitor inconclusive and FEN1 inh inconclusive.
O=c1[nH][nH]c2c(N=Cc3ccccc3O)ccc(F)c12 was read as TDP1 block inactive, PI4K2A inh inactive, PGK inhibitor 16µM, FEN1 inh 18µM, Tb PFK block inconclusive and APEX1 inh 8.9µM.
For CCCCC[C@H](O)/C=C/[C@H]1C=CC(=O)[C@@H]1C/C=C\CCCC(=O)O the results were TDP1 block inactive, Tb PFK block 30µM and APEX1 inh inactive.
Screening CCOCCCNC(=O)C1CCN(S(=O)(=O)c2cc3c(cc2Br)CCN3C(=O)CC)CC1 returned PI4K2A inh inactive.
For O=C(O)c1cc(-c2ccc(/C=C3/SC(=S)N(Cc4ccccc4)C3=O)o2)ccc1Cl the results were PI4K2A inh inactive, PGK inhibitor inactive, FEN1 inh inactive, Tb PFK block inactive and APEX1 inh inconclusive.
Screening CCN(CC)C(=O)C1CN2CCc3cc(OC)c(OC)cc3C2CC1OC(C)=O (configuration not stated) returned PI4K2A inh inactive.
`COc1cc2nc(Cl)nc(NC3CCN(Cc4ccccc4)CC3)c2cc1OC` gave FEN1 inh inactive.
Cc1ccc2nc(-c3ccc(N)cc3)sc2c1S(=O)(=O)O was read as TDP1 block 31.6µM and APEX1 inh inconclusive.

Source: PubChem BioAssay (National Center for Advancing Translational Sciences (NCATS))
